According to PubChem BioAssay (Tox21):
Where “and” joins values, the source holds several entries; their conditions need not be identical. Equal values may be shown once. Inconclusive results are not listed. Entries that show only a call come without a potency. Where a structure was tested more than once in an assay, its records may differ in their call. Calls of active or inactive are those of the source. The call rests on the fitted dose curve; in most records, active means well fitted inhibition curve with a large enough effect in the repeat runs; inconclusive means weak or mixed curves; inactive means no such curve, though single readings can be large or run the other way.

Target: Cytochrome P450 2C9 (Homo sapiens) (UniProt P11712)
Sequence (P11712 whole entry, looked up): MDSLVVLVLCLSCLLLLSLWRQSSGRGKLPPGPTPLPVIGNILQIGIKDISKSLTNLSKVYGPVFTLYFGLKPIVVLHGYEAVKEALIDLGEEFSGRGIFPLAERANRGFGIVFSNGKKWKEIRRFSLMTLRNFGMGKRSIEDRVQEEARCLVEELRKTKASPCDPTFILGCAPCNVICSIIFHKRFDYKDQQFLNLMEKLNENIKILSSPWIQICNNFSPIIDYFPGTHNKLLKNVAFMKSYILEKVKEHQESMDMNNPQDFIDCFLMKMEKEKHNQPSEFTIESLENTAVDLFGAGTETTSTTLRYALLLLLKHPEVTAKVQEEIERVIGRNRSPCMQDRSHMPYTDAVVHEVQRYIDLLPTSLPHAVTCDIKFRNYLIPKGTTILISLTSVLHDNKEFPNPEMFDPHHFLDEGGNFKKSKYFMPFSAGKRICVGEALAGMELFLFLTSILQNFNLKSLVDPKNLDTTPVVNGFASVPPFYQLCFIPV
Assay: Cytochrome P450 Family 2 Subfamily C Member 9 (CYP2C9) small molecule antagonists: luciferase reporter qHTS assay (AID 1671198); further: nearly all actives have a fitted effect of over 50% in size
Details: P450-Glo CYP2C9 enzyme assay, luciferin luminescence; series mostly up to 115 µM
From the text: U.S. Tox21 Program National Center for Advancing Translational Sciences [NCATS] U.S. Environmental Protection Agency [EPA] National Institutes of Environmental Health Sciences [NIEHS] National Toxicology Program [NTP] U.S. Food and Drug Administration [FDA] Tox21 Assay Overview: Cytochrome P450 (CYP) enzymes are membrane-bound hemeproteins that play a key role in metabolism of drugs and xenobiotics. Evaluation of the effect of chemicals on CYP isozymes is useful to minimize the adverse drug reactions and toxicities in drug development process. Tox21 chemicals were tested for their effect on CYP enzyme activities by using P450-Glo (TM) screening systems (Promega Corporation, Madison, WI). These systems provide a luminescent method containing proluciferin substrates and are converted to luciferin products by CYP isozymes. The luciferin products formed are detected with a luciferin detection reagent, and the amount of light produced is proportional to CYP activity. P450-Glo (TM) CYP2C9 screening system (Catalog. No. V9790) was used to detect the compounds that interfere in CYP2C9 activity.
Tox21 Assay Protocol Summary: Two ul of enzyme-substrate mix was dispensed into medium binding white/solid 1536-well plates (Greiner Bio-One North America Inc., Monroe, NC) using a BioRaptr Flying Reagent Dispenser (FRD, Beckman Coulter, Brea, CA). […] The assay plates were incubated at room temperature for 10 min. Then 2 ul of NADPH regeneration solution was added to each well of the assay plates using an FRD and incubated at 37C for 1 h. The reaction was stopped by adding 4 ul of detection reagent using an FRD and after 20 min incubation at room temperature the luminescence signal was measured using a ViewLux plate reader (Perkin Elmer, Shelton, CT). Data were expressed as relative luminescence units.
Potency means the concentration at half of the fitted maximal effect.

Row | SMILES | Potency
1 | CCN(CC)CCO | inactive
2 | Cc1cccc([N+](=O)[O-])c1 | inactive
3 | CC(C)=C[C@@H]1[C@@H](C(=O)OCc2coc(Cc3ccccc3)c2)C1(C)C | 1.42 µM (active) and 5.49 µM (active)
4 | O=Cc1cccc(Oc2ccccc2)c1 | 40.2 µM (active)
5 | C[C@]12CC[C@H]3[C@@H](CC[C@@]45O[C@@H]4C(O)=C(C#N)C[C@]35C)[C@@H]1CC[C@@H]2O | inactive
6 | CC(C)C1(C)N=C(c2nc3ccccc3cc2C(=O)O)NC1=O (stereo not given) | inactive
7 | CC(C)(Cl)Cl | inactive
8 | O=C(NC(=O)c1c(F)cccc1F)Nc1cc(Cl)c(OC(F)(F)C(F)C(F)(F)F)cc1Cl (stereo not given) | 11.2 µM (active) and 17.4 µM (active)
9 | BrCCBr | inactive
10 | O=[N+]([O-])c1ccccc1 | inactive
11 | CCOP(OCC)OCC | inactive
12 | CC(Br)C(=O)O (stereo not given) | 36 µM (active)
13 | CON(C)C(=O)Nc1ccc(Cl)c(Cl)c1 | 40.1 µM (active) and 39.9 µM (active)
14 | CCC12COCN1COC2 | inactive
15 | C#CC(C)(C)NC(=O)c1cc(Cl)cc(Cl)c1 | 71.7 µM (active) and inactive
16 | CNC(=O)Oc1ccccc1OC(C)C | inactive
17 | Clc1ccccc1Cl | inactive
18 | CCCCOC(=O)c1ccccc1C(=O)OCCCC | 35.6 µM (active)
19 | CCC[CH2][Sn]([Cl])([Cl])[Cl] | inactive
20 | Nc1ccc(Br)cc1 | 35.5 µM (active) and 35.6 µM (active)

Row | SMILES | Potency
21 | c1cc2c3c(cccc3c1)CC2 | inactive
22 | O=C(O)c1ccccn1 | inactive
23 | CC(C)(C)OOC(C)(C)C | inactive
24 | Nc1ccccc1C(=O)O | inactive
25 | CN(N=O)c1ccccc1 | inactive
26 | c1ccc2c(c1)oc1ccccc12 | 36.1 µM (active) and inactive
27 | Cc1[nH]c(=O)n(C(C)(C)C)c(=O)c1Cl | inactive
28 | Cc1ccc(N)cc1N | 34.6 µM (active) and 39.9 µM (active)
29 | O=S(=O)(c1ccc(Cl)cc1)c1cc(Cl)c(Cl)cc1Cl | 28.3 µM (active)
30 | Nc1ccc(Cc2ccc(N)cc2)cc1 | 31.2 µM (active) and inactive
31 | CCOP(=S)(OCC)SCCSCC | 32.7 µM (active) and 15.1 µM (active)
32 | c1ccc2c(c1)Oc1ccccc1O2 | inactive
33 | CCCC1COC(Cn2cncn2)(c2ccc(Cl)cc2Cl)O1 (stereo not given) | 2.04 µM (active) and 2.24 µM (active)
34 | CCCCCCCCCl | inactive
35 | O=[N+]([O-])c1ccc(Oc2ccc(Cl)cc2Cl)cc1 | 28.4 µM (active) and 31.7 µM (active)
36 | CN(C)N=O | inactive
37 | COC(=O)NC(=S)Nc1ccccc1NC(=S)NC(=O)OC | 39.9 µM (active)
38 | CN=C=S | inactive
39 | NCC(O)c1ccc(O)cc1 (stereo not given) | inactive
40 | CC(C)OC(=O)Nc1cccc(Cl)c1 | 55.6 µM (active) and 71 µM (active)
